Data: PubChem BioAssay (NCATS)
Where “and” joins values, the source holds several entries; their conditions need not be identical. Identical values can stand only once. Results filed as inconclusive are left out. Calls of active or inactive are those of the source. Unless noted, calls come from the whole dose curve.

Key:
[1] = Cell Viability - BJ (AID 421); settings: BJ fibroblast viability, qHTS;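 note: potency is the fitted concentration of half-maximal effect; cells exposed to compound for 40 hours at 37 °C before readout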
Summary of the method: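 Quantitative HTS: ATP depletion in BJ cells after 40 hr compound exposure in complete culture medium, detected with CellTiter-Glo; AC50 from standard Hill fits.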

[2] = Cell Viability - SK-N-SH (AID 435); settings: SK-N-SH neuroblastoma cell viability qHTS; note: potency is the fitted concentration of half-maximal effect
Summary of the method: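 Cells seeded at 1500 per well and incubated 5 hr at 37 °C. Compound added, then 40 hr at 37 °C. CellTiter-Glo added, 20 min at room temperature, luminescence read.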

[3] = Cell Viability - N2a (AID 540; active = well fitted curve in the direction sought with a large enough effect; an effect the other way counts as inactive or inconclusive;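 note: plate controls were DMSO alone for no effect and tamoxifen control for full effect; nearly all actives have a fitted effect of over 45% in size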); settings: N2a mouse neuroblastoma cell viability; activity change, negative = cytotoxicity: at 92.2 µM (top of the series)
Summary of the method: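 CellTiter-Glo ATP luminescence, read 20 min after reagent at room temperature, reported viability following 40 h compound treatment at 37 °C. N2a mouse neuroblastoma cells seeded 1500/well; Hill equation gave AC50.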

[4] = Cell Viability - NIH 3T3 (AID 541; active = well fitted curve in the direction sought with a large enough effect; an effect the other way counts as inactive or inconclusive;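 note: cells exposed to compound for 40 hours; nearly all actives have a fitted effect of over 25% in size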; note: potency is the fitted concentration of half-maximal effect;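 for activity change, negative = cytotoxicity: plate controls were DMSO alone for no effect and tamoxifen positive control for full effect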); settings: NIH 3T3 cell viability, qHTS; activity change, negative = cytotoxicity: at 92.2 µM (top of the series)
Summary of the method: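 Intracellular ATP (CellTiter-Glo luminescence, 20 min at room temperature) measured after 40 hr compound exposure at 37 °C of 1000 NIH 3T3 mouse fibroblasts/well in complete medium; AC50 derived by Hill-equation modelling of qHTS concentration-response curves.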

[5] = Cell Viability - H-4-II-E (AID 543; active = well fitted curve in the direction sought with a large enough effect; an effect the other way counts as inactive or inconclusive;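 note: cells exposed to compound for 40 hours; nearly all actives have a fitted effect of over 35% in size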; note: potency is the fitted concentration of half-maximal effect); settings: H-4-II-E rat hepatoma viability; series mostly up to 92.2 µM
Summary of the method: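 CellTiter-Glo luminescence (intracellular ATP) measured after 40 h compound exposure at 37 °C in H-4-II-E rat hepatoma cells seeded at 1500/well. Values are AC50s fitted with the standard Hill equation.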

[6] = Cell Viability - SH-SY5Y (AID 544; active = well fitted curve in the direction sought with a large enough effect; an effect the other way counts as inactive or inconclusive;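 note: cells exposed to compound for 40 hours; nearly all actives have a fitted effect of over 55% in size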; note: potency is the fitted concentration of half-maximal effect); settings: SH-SY5Y neuroblastoma cell viability; viability change, negative = cytotoxic: at 92.2 µM (top of the series)
Summary of the method: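 Cytotoxicity measured via ATP-dependent luciferase luminescence (CellTiter-Glo) following 40 h, 37 °C exposure of 1500 SH-SY5Y cells per well. Concentration-response data were fitted with the standard Hill equation to give AC50.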

[7] = Cellular Toxicity (caspase-3) Jurkat (AID 655; active = well fitted curve in the direction sought with a large enough effect; an effect the other way counts as inactive or inconclusive;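 note: cells exposed to compound for 16 h at 37 °C before reading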); settings: Jurkat caspase-3 activation, luminescence; caspase-3 activation: at 92.2 µM (top of the series), DMSO = 0%, tamoxifen = 100%
Summary of the method: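 Caspase 3/7 activation is scored as increased luminescence in Jurkat cells cultured with compound for 16 hours in complete medium. AC50 values come from Hill fits of qHTS concentration-response data normalized to DMSO and 100 uM tamoxifen controls.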

[8] = biological target: Estrogen receptor (Homo sapiens) (UniProt P03372); test: qHTS assay for small molecule antagonists of estrogen receptor alpha signaling (AID 588513; active = well fitted curve in the direction sought with a large enough effect in the signal ratio, with a control signal flat, not every such curve was filed as active; the % refers to the signal ratio; note: % is set by controls: 0 for no effect and ±100 for the full control effect); settings: ER-alpha-UAS-bla HEK293, beta-lactamase ratio, antagonist mode; series mostly up to 76.9 µM
Sequence of Estrogen receptor (Homo sapiens) (P03372 whole entry, looked up): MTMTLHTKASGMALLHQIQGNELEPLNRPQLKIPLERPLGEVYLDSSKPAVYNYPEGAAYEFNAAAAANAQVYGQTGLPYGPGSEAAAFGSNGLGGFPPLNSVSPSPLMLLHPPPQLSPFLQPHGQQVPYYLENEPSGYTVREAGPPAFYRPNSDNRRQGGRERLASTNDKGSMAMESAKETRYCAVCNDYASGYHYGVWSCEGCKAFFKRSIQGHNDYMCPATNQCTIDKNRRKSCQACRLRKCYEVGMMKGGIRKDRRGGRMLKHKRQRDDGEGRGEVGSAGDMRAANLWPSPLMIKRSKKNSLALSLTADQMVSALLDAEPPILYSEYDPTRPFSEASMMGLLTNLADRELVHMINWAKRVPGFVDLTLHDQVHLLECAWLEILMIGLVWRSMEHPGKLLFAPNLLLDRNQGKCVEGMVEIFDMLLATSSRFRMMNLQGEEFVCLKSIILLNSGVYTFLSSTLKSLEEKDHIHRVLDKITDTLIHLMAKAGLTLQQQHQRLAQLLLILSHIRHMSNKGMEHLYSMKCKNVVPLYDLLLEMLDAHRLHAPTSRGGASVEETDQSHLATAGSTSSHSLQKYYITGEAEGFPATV
Summary of the method: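 Cells were plated at 5000/well and incubated 4 h at 37 C. Compounds were added as 1:2 dilution series, duplicates. 17-beta-estradiol (0.5nM final) was added for 18 h before CCF4 detection.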

[9] = biological target: Bile acid receptor (Homo sapiens) (UniProt Q96RI1); test: qHTS assay for small molecule antagonists of farnesoid X receptor signaling (AID 588526); settings: HEK293T FXR-UAS-bla, beta-lactamase ratio, antagonist mode; series mostly up to 76.7 µM; note: % is set by controls: 0 for no effect and ±100 for the full control effect
Sequence of Bile acid receptor (Homo sapiens) (Q96RI1 whole entry, looked up): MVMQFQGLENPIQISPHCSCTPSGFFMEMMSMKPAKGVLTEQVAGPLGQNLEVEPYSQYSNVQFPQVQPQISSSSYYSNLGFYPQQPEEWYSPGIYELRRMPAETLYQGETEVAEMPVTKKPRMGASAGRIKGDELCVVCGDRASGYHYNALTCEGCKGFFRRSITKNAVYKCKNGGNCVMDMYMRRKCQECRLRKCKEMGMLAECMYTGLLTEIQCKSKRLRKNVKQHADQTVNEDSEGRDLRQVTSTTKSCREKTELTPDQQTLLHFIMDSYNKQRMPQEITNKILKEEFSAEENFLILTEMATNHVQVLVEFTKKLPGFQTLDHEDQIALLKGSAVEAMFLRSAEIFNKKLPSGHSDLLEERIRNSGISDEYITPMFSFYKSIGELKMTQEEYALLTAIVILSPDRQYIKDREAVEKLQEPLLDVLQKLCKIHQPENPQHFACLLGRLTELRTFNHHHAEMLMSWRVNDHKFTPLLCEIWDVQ
Summary of the method: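 Antagonist mode: titrated compounds tested against chenodeoxycholic acid stimulation (normalized to 50 uM CDCA and DMSO) in GeneBLAzer HEK293T cells for 16 h. Beta-lactamase read by CCF4 fluorescence; IC50 from Hill fits.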

[10] = biological target: Bile acid receptor (Homo sapiens) (UniProt Q96RI1); test: qHTS assay for small molecule agonists of farnesoid X receptor signaling (AID 588527); settings: HEK293T FXR-UAS-bla, beta-lactamase ratio, 16 h; stronger effect = higher value;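 note: 0% = vehicle basal and 100% = reference agonist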
Summary of the method: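 Quantitative HTS used FXR-UAS-bla HEK293T cells with 16 h compound incubation at 37 C. EC50 values came from concentration-response curves normalized to chenodeoxycholic acid.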

[11] = biological target: Peroxisome proliferator-activated receptor delta (Homo sapiens) (UniProt Q03181); test: qHTS assay for small molecule agonists of peroxisome proliferator-activated receptor delta signaling (AID 588534); settings: HEK293T PPARdelta-UAS-bla, beta-lactamase ratio, 18 h; series mostly up to 76.7 µM;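 note: 0% = DMSO basal wells and 100% = positive control agonist at 10 µM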
Sequence of Peroxisome proliferator-activated receptor delta (Homo sapiens) (Q03181 whole entry, looked up): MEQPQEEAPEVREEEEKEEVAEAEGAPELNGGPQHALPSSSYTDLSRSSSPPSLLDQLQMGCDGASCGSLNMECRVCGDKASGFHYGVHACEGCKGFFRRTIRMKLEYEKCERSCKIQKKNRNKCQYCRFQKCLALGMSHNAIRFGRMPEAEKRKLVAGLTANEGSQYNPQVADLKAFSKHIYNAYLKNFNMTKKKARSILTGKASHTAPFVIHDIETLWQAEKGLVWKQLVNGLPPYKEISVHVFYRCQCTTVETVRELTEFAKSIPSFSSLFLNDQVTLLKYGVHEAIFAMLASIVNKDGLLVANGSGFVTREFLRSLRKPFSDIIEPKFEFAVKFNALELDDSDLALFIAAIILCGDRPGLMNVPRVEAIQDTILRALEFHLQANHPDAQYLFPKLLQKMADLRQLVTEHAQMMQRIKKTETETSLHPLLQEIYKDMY
Summary of the method: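 Agonist-mode beta-lactamase reporter readout (CCF4 dye, 2 h at RT) after 18 h at 37 °C exposure to a titration; Hill-equation fitting gave EC50 and maximal response.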

[12] = qHTS assay for small molecule antagonists of peroxisome proliferator-activated receptor delta signaling (AID 588535); settings: HEK293T PPARd-UAS-bla, beta-lactamase FRET ratio, 18 h; 460 nm channel;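 note: cells co-treated with a PPAR-delta agonist as stimulator during compound exposure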
Summary of the method: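 Fluorescence from CCF4-loaded GeneBLAzer PPAR-delta-UAS-bla HEK293T cells (2 hrs RT loading) quantified reporter inhibition after an 18 hr, 37 C compound exposure across a titration.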

[13] = biological target: Vitamin D3 receptor (Homo sapiens) (UniProt P11473); test: qHTS assay for small molecule antagonists of vitamin D receptor signaling (AID 588541); settings: HEK293T VDR-UAS-bla, beta-lactamase ratio, antagonist mode; series mostly up to 76.7 µM;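 note: receptor activated by calcitriol during compound treatment; % is set by controls: 0 for no effect and ±100 for the full control effect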
Sequence of Vitamin D3 receptor (Homo sapiens) (P11473 whole entry, looked up): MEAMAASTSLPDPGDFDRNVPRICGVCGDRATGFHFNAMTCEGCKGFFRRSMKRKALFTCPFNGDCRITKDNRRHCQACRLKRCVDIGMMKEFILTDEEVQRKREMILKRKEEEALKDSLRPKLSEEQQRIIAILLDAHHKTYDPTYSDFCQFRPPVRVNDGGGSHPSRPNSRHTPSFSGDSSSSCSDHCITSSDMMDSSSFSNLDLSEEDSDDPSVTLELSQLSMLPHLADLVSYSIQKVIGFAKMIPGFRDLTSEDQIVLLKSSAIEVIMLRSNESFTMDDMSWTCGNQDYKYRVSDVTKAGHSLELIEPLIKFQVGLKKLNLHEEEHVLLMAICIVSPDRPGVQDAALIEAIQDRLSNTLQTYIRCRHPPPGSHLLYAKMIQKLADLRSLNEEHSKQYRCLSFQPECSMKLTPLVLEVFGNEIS
Summary of the method: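 VDR-UAS-bla HEK293T cells in 2% charcoal-stripped FBS were stimulated with 1-alpha,25-dihydroxyvitamin D3 (3 nM final) plus compound for 16 h at 37 C. The beta-lactamase CCF4 readout was normalized to 50 nM agonist and DMSO, and Hill fits gave IC50.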

[14] = biological target: Retinoic acid receptor RXR-alpha (Homo sapiens) (UniProt P19793); test: qHTS assay for small molecule agonists of retinoid X receptor alpha signaling (AID 588544); settings: HEK293T RXRa-UAS-bla, beta-lactamase reporter, 18 h; series mostly up to 76.7 µM;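 note: 0% = DMSO basal wells and 100% = reference agonist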
Sequence of Retinoic acid receptor RXR-alpha (Homo sapiens) (P19793 whole entry, looked up): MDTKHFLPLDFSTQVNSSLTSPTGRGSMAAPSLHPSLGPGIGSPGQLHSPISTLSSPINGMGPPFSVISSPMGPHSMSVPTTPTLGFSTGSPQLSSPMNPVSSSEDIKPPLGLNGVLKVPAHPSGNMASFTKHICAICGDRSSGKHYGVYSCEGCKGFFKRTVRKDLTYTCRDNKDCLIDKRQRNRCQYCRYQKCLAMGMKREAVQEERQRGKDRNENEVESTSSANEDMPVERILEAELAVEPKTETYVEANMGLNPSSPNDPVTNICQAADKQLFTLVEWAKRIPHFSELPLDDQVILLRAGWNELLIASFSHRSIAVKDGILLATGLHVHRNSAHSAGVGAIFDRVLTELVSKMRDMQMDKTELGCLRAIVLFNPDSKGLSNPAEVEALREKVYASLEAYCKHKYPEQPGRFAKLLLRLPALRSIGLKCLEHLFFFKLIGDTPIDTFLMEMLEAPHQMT

[15] = qHTS assay for small molecule agonists of the antioxidant response element (ARE) signaling pathway (AID 651741; active = well fitted activation curve with a large enough effect in the signal ratio; the % refers to the signal ratio; note: potency is the fitted concentration of half-maximal effect; for activation: % of control where 0% means no effect); settings: HepG2 ARE-bla reporter, beta-lactamase FRET ratio, 16 h; series mostly up to 96 µM
Summary of the method: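 Stably integrated ARE-beta-lactamase reporter HepG2 cells; 16 h compound incubation, 37 C; LiveBLAzer FRET substrate 2 h at room temperature; fluorescence intensity.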

[16] = biological target: Glucocorticoid receptor (Homo sapiens) (UniProt P04150); test: qHTS assay for small molecule agonists of glucocorticoid receptor signaling (AID 588532; active = well fitted curve in the direction sought with a large enough effect in the signal ratio, with a control signal flat; the % refers to the signal ratio;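 note: 100% = dexamethasone at 0.1 µM and 0% = DMSO only wells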); settings: HeLa MMTV-bla, beta-lactamase ratio, agonist, 18 h; stronger effect = higher value; percent of dexamethasone control, DMSO zero
Sequence of Glucocorticoid receptor (Homo sapiens) (P04150 whole entry, looked up): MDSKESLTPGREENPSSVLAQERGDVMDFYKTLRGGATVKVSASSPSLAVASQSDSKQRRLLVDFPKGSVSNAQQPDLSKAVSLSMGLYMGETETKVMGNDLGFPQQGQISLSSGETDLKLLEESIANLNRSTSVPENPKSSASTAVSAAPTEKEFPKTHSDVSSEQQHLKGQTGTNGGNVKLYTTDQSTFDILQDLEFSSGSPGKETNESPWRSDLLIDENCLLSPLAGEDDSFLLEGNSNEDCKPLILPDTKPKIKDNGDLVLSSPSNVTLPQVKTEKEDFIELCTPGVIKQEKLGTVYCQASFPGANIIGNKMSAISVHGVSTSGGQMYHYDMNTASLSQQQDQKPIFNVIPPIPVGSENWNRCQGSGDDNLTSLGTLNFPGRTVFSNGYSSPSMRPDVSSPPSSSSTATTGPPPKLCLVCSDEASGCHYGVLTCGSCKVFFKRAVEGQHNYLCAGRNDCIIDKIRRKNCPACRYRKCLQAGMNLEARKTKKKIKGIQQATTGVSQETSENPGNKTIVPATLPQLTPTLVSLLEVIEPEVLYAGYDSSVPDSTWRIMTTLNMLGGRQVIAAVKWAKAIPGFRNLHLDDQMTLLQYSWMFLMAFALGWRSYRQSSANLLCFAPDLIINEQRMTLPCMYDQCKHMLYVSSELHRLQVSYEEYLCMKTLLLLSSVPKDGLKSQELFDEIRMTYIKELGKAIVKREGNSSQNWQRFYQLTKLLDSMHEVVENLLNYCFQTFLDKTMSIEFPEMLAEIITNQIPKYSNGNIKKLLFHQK
Summary of the method: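 Cells were plated and rested 3-5 h at 37 C, compounds were added in titration and incubated 18 h, then CCF4 substrate was loaded for 2 h at RT before reading blue/green fluorescence. EC50 came from Hill-equation fitting.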

[17] = biological target: Glucocorticoid receptor (Homo sapiens) (UniProt P04150); test: qHTS assay for small molecule antagonists of glucocorticoid receptor signaling (AID 588533; active = well fitted inhibition curve with a large enough effect in the signal ratio, with a control signal flat, not every such curve was filed as active; the % refers to the signal ratio; note: % is set by controls: 0 for no effect and ±100 for the full control effect); settings: HeLa MMTV-bla, GRE beta-lactamase ratio, antagonist mode, 18 h; series mostly up to 76.8 µM
Summary of the method: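 Antagonist-mode qHTS: compound titrations added to GRE-bla HeLa cells, then dexamethasone 2 nM final; 18 h, 37 C. CCF4 FRET fluorescence normalized to dexamethasone and DMSO; IC50 from Hill fit.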

[18] = biological target: Peroxisome proliferator-activated receptor gamma (Homo sapiens) (UniProt P37231); test: qHTS assay for small molecule antagonists of peroxisome proliferator-activated receptor gamma signaling (AID 588537; active = well fitted inhibition curve with a large enough effect in the signal ratio, with a control signal flat, not every such curve was filed as active; the % refers to the signal ratio;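 note: reporter cells co-stimulated with 50 nM rosiglitazone agonist during compound treatment; % of control where 0% means no effect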); settings: HEK293 PPARg-UAS-bla, beta-lactamase ratio, antagonist mode; series mostly up to 76.8 µM
Sequence of Peroxisome proliferator-activated receptor gamma (Homo sapiens) (P37231 whole entry, looked up): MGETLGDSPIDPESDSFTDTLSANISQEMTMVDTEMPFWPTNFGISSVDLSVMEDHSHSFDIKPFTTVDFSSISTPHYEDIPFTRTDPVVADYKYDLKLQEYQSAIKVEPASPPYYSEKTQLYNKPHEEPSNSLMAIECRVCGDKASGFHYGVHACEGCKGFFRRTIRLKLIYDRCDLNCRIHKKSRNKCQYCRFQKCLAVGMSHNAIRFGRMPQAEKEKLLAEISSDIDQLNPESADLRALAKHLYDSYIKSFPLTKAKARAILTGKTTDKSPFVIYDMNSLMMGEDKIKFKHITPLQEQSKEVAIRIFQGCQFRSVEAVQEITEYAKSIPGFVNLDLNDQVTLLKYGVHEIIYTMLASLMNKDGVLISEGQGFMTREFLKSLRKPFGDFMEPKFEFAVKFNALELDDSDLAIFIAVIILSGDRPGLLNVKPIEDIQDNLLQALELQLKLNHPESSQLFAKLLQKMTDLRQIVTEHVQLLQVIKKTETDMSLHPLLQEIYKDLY
Summary of the method: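 Fluorescence at 460 and 530 nm (405 nm excitation) reported beta-lactamase cleavage of CCF4 after 2 h room-temperature loading. HEK293 reporter cells in 1% charcoal/dextran-treated FBS had received compound and rosiglitazone for 16 h.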

[19] = qHTS assay for small molecule disruptors of the mitochondrial membrane potential - 1 hr assay (AID 651754); settings: series mostly up to 92.2 µM; note: nearly all actives have a fitted effect of over 35% in size; note: potency is the fitted concentration of half-maximal effect
Summary of the method: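 Mitochondrial potential in living HepG2 cells after 1 hr compound treatment at 37C was read with Mito-MPS dye added for a further 30 min. Red aggregate and green monomer fluorescence were measured; loss of potential leaves dye as cytoplasmic monomers.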

[20] = biological target: Estrogen receptor (Homo sapiens) (UniProt P03372); test: qHTS assay for small molecule agonists of estrogen receptor alpha signaling (AID 588514); settings: ER-alpha-UAS-bla HEK293, beta-lactamase ratio, 18 h; series mostly up to 76.8 µM;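 note: 0% = vehicle only and 100% = reference agonist; nearly all actives have a fitted effect of over 70% in size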
Summary of the method: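 EC50 and efficacy came from Hill fits of beta-lactamase reporter signal (CCF4 dye, 2 h at room temperature) scaled between DMSO and 20 nM 17-beta-estradiol. Agonist mode: HEK293 ER-alpha-UAS-bla cells in charcoal/dextran-stripped serum medium, 18 h compound exposure at 37 C.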

O=S(=O)(O)F
inactive: Potency [1] > 92 µM | Potency [2] > 92 µM | Potency [3] | Potency [4] | Potency [5] | Potency [6] | caspase-3 activation [7] 1.63% | Potency [8] | outcome [9] | activation [10] 0.0183% | outcome [11] | outcome [13] | outcome [14] | Potency [15]
7.1%: max response [12]

Oc1cc(Cl)cc(Cl)c1
active: Potency [19] 42.2 µM
inactive: Potency [1] > 92 µM | Potency [2] > 92 µM | Potency [6] | Potency [8] | activation [16] 6.41% | outcome [17] | outcome [11] | Potency [18] | outcome [14]

BrC(Br)Br
inactive: Potency [1] > 92 µM | Potency [2] > 92 µM | Potency [3] | Potency [4] | Potency [5] | caspase-3 activation [7] -0.161% | outcome [9] | activation [10] -2.73% | activation [16] -1.59% | outcome [17] | outcome [11] | outcome [13] | outcome [14] | Potency [19]

C[N+](=O)[O-]
3.34%: max response [12]
inactive: Potency [1] > 92 µM | Potency [2] > 92 µM | Potency [3] | Potency [4] | Potency [5] | Potency [6] | caspase-3 activation [7] 0.536% | Potency [8] | Potency [20] | activation [16] -0.802% | outcome [17] | outcome [11] | Potency [18] | outcome [13] | outcome [14] | Potency [19]

C=C(Cl)CSC(=S)N(CC)CC
-17.2%: max response [12]
active: activity change, negative = cytotoxicity [4] -85.8%
inactive: Potency [1] > 92 µM | Potency [5] | Potency [6] | outcome [9] | activation [10] 1.19% | outcome [11] | Potency [18] | outcome [14] | Potency [19]

COC(=O)Nc1nc2ccccc2[nH]1
inactive: Potency [1] > 92 µM | Potency [2] > 92 µM | Potency [3] | caspase-3 activation [7] 10.9% | activation [16] -11.7% | outcome [11] | Potency [18] | outcome [13] | Potency [19]
active: Potency [4] 6.31 µM | Potency [5] 3.98 µM | Potency [6] 7.94 µM | Potency [15] 61.1 µM
-45%: max response [12]

N#CC(Cl)(Cl)Cl
inactive: Potency [1] > 92 µM | Potency [2] > 92 µM | Potency [3] | Potency [4] | Potency [5] | Potency [8] | Potency [20] | outcome [9] | activation [10] -1.65% | activation [16] 5.98% | outcome [17] | outcome [11] | Potency [15] | Potency [19]

c1ccc(NNc2ccccc2)cc1
13.2% and 5.7%: max response [12]
inactive: Potency [1] > 92 µM | Potency [3] | Potency [4] | Potency [5] | Potency [6] | outcome [9] | activation [10] 1.06% and 0.0431% | activation [16] 1.14% and -8.47% | outcome [17] | outcome [11] | outcome [13] | outcome [14] | Potency [15] | Potency [19]
